Compound activity (PubChem BioAssay)
Only some compounds are listed: those with a hit (about 1.6% of all), similar ones and a draw of the others.
MEX-5 binding: C. elegans MEX-5 TCR-2 RNA binding activity; Q9XUB2; MEX-5/FITC-TCR2 RNA binding, fluorescence polarization; stronger effect = lower value; activity score (negative = inhibition of binding), % at 10 µM; 0.38% of 300,000 active;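 active = inhibition past about -25% in most replicates, and total fluorescence under double the plate's negative control median, limit read from the data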;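 also: 0% = DMSO and -100% = 5 µM competing unlabeled TCR2 RNA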
Target sequence (Q9XUB2 whole entry, looked up): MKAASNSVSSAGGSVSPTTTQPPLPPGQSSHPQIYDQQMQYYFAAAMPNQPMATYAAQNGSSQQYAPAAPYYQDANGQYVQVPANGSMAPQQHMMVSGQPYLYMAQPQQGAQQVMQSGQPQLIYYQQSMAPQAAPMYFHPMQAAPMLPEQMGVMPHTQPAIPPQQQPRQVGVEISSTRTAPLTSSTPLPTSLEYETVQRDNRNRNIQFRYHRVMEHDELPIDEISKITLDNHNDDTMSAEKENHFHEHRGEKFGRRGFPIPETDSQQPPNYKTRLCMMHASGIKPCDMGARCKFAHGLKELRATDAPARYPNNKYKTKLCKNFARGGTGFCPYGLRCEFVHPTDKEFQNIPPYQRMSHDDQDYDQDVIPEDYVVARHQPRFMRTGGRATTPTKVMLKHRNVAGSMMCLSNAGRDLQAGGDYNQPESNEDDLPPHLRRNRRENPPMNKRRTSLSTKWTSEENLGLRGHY
LYPLA2 counter: counter-screen for PME1 inhibitors: inhibitors of human LYPLA2. O95372. AID 2177. inhibition, % at 5.9 µM. recombinant LYPLA2, FP-Rh probe fluorescence polarization. 0.38% of 320,000 active;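 active = inhibition above the screen-wide mean plus 3 SD, limit set per campaign, cut at about 26% in these data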;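 also: 0% = LYPLA2 with DMSO and 100% = wells lacking LYPLA2 enzyme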
PREPL inh: inhibits the human prolyl oligopeptidase-like enzyme | Q4J6C6 | recombinant PREPL, fluorescence polarization activity-based probe | inhibition, % at 5.96 µM | 0.68% of 320,000 active | AID 2751;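 also: 0% = enzyme with DMSO and 100% = wells lacking enzyme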
PME-1 inh: blocks human protein phosphatase methylesterase 1. recombinant PME-1, FP-Rh probe fluorescence polarization. inhibition, % at 5.9 µM. 0.53% of 320,000 active;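 active = inhibition above the campaign mean of all compounds plus 3 SD, cut at about 26% in these data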;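 also: competitive labeling of PME-1 active site by serine hydrolase directed probe; 0% = PME-1 with DMSO and 100% = wells lacking PME-1 enzyme; inhibitors block probe labeling so polarization falls and inhibition rises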
LYPLA1 inh: counter-screen for PME1 inhibitors: inhibitors of human LYPLA1 | O75608 | recombinant LYPLA1, FP-Rh probe fluorescence polarization | inhibition, % at 5.9 µM | 0.16% of 320,000 active | AID 2174;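 active = inhibition above the mean of all tested compounds plus 3 SD, set per campaign, cut at about 14% in these data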;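 also: inhibitors block serine hydrolase probe labeling of LYPLA1 so polarization falls; 0% = enzyme with DMSO and 100% = wells lacking LYPLA1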
Fam108B inh: Fam108B inhibition, counter-screen for RBBP9 inhibitors; recombinant Fam108B, FP-Rh probe fluorescence polarization; inhibition, % at 9.51 µM; 0.33% of 300,000 active; AID 1947;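 active = inhibition above the screen mean inhibition plus 3 SD, computed separately per campaign, cut at about 18% in these data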;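 also: inhibitors lower polarization as less probe binds the enzyme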
PREPL inh cf: human PREPL inhibition, confirmation; shares compounds with PREPL inh; recombinant PREPL, fluorescence polarization activity probe; inhibition, % at 5.96 µM; 67% of 2,000 active;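 also: 0% = protein with DMSO and 100% = wells lacking protein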
Starred values were filed as active, the others as inactive. Rule as the data show it, unless noted: active = inhibition above about 43%; inactive = the rest.

Screening N#C/C(=C/c1cc(Br)cs1)C(=O)NCC1CCCO1 (stereo not drawn) returned MEX-5 binding 0, LYPLA2 counter -3, PREPL inh 4, PME-1 inh 2, LYPLA1 inh -1 and Fam108B inh 2.
Screening Cc1cccc(N2CCN(C(=O)Cc3c(C(=O)O)[nH]c4ccc(Cl)cc34)CC2)c1C returned MEX-5 binding 1, LYPLA2 counter 2, PREPL inh 8, PME-1 inh 2, LYPLA1 inh -2 and Fam108B inh -4.
Screening Cc1cnc(C(=O)OCc2nc3ccsc3c(=O)[nH]2)cn1 returned LYPLA2 counter -3, PREPL inh 11, PME-1 inh -6 and LYPLA1 inh -8.
For Cc1[nH]c(C)c(S(=O)(=O)NCCc2ccc(S(N)(=O)=O)cc2)c1C(=O)N1CCCC1 the results were MEX-5 binding -1, LYPLA2 counter -2, PREPL inh 54*, PME-1 inh -4, LYPLA1 inh -1, Fam108B inh -1 and PREPL inh cf 13.
`O=C(O)/C=C\C(=O)Nc1ccc(N2CCN(c3ccc(F)cc3)CC2)cc1` gave MEX-5 binding -1, LYPLA2 counter 3, PREPL inh 51*, PME-1 inh 7, LYPLA1 inh -1, Fam108B inh 4 and PREPL inh cf 25.
For Nc1c(C(=O)NCc2ccc3c(c2)OCO3)c2nc3ccccc3nc2n1CCCN1CCOCC1 the results were MEX-5 binding 0, LYPLA2 counter 1, PREPL inh 52*, PME-1 inh 6, LYPLA1 inh -7, Fam108B inh 6 and PREPL inh cf 54*.
For COc1ccc(-c2nc(CS(=O)(=O)CC(=O)NCCCN3CCN(C)CC3)c(C)o2)cc1 the results were MEX-5 binding -1, LYPLA2 counter 8, PREPL inh -4, PME-1 inh 6, LYPLA1 inh 5 and Fam108B inh -3.
`O=C1C2CC=C(Cl)CC2C(=O)N1CCc1c[nH]c2ccccc12` (stereo not drawn) gave MEX-5 binding -2, LYPLA2 counter 3, PREPL inh 3, PME-1 inh 1, LYPLA1 inh 3 and Fam108B inh -1.
`Cc1ccc(C(=O)Oc2ccc(/C=C3\C(=N)N4N=C(N5CCOCC5)SC4=NC3=O)cc2)cc1` gave MEX-5 binding 2, LYPLA2 counter 5, PREPL inh 62*, PME-1 inh 2, LYPLA1 inh -6, Fam108B inh 6 and PREPL inh cf 41.
`CCN1C(=O)[C@H]2[C@@H](c3ccc(-c4ccc(F)cc4)cc3)N3CCCC[C@@]3(C(=O)OC)[C@H]2C1=O` gave MEX-5 binding 1, LYPLA2 counter 2, PREPL inh 45*, PME-1 inh -2, LYPLA1 inh -2, Fam108B inh -4 and PREPL inh cf 40.
CCOC(=O)N1CCN(C(=O)CCCn2c(=O)[nH]c3ccccc3c2=O)CC1 was read as MEX-5 binding 2, LYPLA2 counter 6, PREPL inh 12, PME-1 inh 1, LYPLA1 inh 2 and Fam108B inh 3.
O=C(Nc1ccc(N2CCN(C(=O)c3ccccc3)CC2)cc1)c1cc2ccccc2o1 was read as LYPLA2 counter 0, PREPL inh 45*, PME-1 inh 4, LYPLA1 inh 0, Fam108B inh 4 and PREPL inh cf 36.
`CN(C)c1ccc(NC(=O)Cn2cc3c(n2)CCCC3)cc1` gave MEX-5 binding -12, LYPLA2 counter -4, PREPL inh 69*, PME-1 inh 0, LYPLA1 inh 0, Fam108B inh -1 and PREPL inh cf 69*.
`O=C(Nc1ccc2c(c1)OCCO2)c1ccc(Br)s1` gave MEX-5 binding -1, LYPLA2 counter 1, PREPL inh 10, PME-1 inh 2, LYPLA1 inh -3 and Fam108B inh 5.
`COc1ccc(N2CCN(c3ccc4nnc(CCC(=O)Nc5ccc(C)cc5)n4n3)CC2)cc1` gave MEX-5 binding 2, LYPLA2 counter -6, PREPL inh 59*, PME-1 inh 0, LYPLA1 inh -1, Fam108B inh -1 and PREPL inh cf 60*.
For CC1(c2nnc(Cc3ccccc3)o2)CC(c2ccc(Cl)cc2)=NO1 (stereo not drawn) the results were MEX-5 binding 1, LYPLA2 counter 1, PREPL inh -65, PME-1 inh 3, LYPLA1 inh -1 and Fam108B inh 2.
